Test results reported in PubChem BioAssay (NCI).
About 83,000 compounds went through this panel and 20% of them were active in at least one assay; those are over-represented in the sample as a whole.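 Single-dose data. Exposure time 48 hours. Values below 10 considered active.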 The source made the active and inactive calls.

How the values were obtained:
Test in all cases: NCI-60 one-dose screen, 48 h (100 = growth as untreated, 0 = no growth, -100 = all killed)
SK-MEL-2 melanoma = settings: 10 µM
EKVX NSCLC = settings: 10 µM unless noted
SN12C renal = settings: 10 µM unless noted
UO-31 renal = settings: 10 µM unless noted
TK-10 renal = settings: 10 µM unless noted
ACHN renal = settings: 10 µM unless noted
A498 renal = settings: 10 µM unless noted
CCRF-CEM leukemia = settings: 10 µM unless noted
MOLT-4 leukemia = settings: 10 µM unless noted
CAKI-1 renal = settings: 10 µM unless noted

Measured: growth

Cc1cc(N(CCNc2ccnc3cc(Cl)ccc23)Cc2ccc3c(c2)OCO3)nc(N2CCCC2)n1
active: SK-MEL-2 melanoma -39.9% | UO-31 renal -56.2% | TK-10 renal -43.5% | ACHN renal -49.1% | A498 renal -2.25% | CCRF-CEM leukemia -0.451% | MOLT-4 leukemia -17.7%
inactive: EKVX NSCLC 35.8% | SN12C renal 27.9%

CC(C)OP(=O)(CCC(=O)c1c[nH]c2ccccc12)OC(C)C
inactive: SK-MEL-2 melanoma 98.9% | EKVX NSCLC 96.5% | SN12C renal 103% | UO-31 renal 82.9% | TK-10 renal 97.8% | ACHN renal 101% | A498 renal 104% | MOLT-4 leukemia 93.3%

N#Cc1c(-c2ccc(C(F)(F)F)cc2)cc(NCC2CCS(=O)(=O)CC2)n2c1nc1ccccc12
inactive: SK-MEL-2 melanoma 89.7% | EKVX NSCLC 77.5% | SN12C renal 82.3% | TK-10 renal 93.1% | ACHN renal 86.8% | CAKI-1 renal 80.9% | A498 renal 55.3% | CCRF-CEM leukemia 86.2% | MOLT-4 leukemia 74.3%

O=C(Nc1ccc(C2=NCCCN2)cc1)c1ccc(C(=O)Nc2ccc(C3=NCCCN3)cc2)nc1
inactive: SK-MEL-2 melanoma 109% | EKVX NSCLC 96% | SN12C renal 99.8% | UO-31 renal 82.6% | TK-10 renal 122% | ACHN renal 107% | A498 renal 127% | CCRF-CEM leukemia 107% | MOLT-4 leukemia 85.8%

COc1cc(-c2cc(-c3ccc(Nc4ccnc5cc(Cl)ccc45)cc3)nc(N3CCOCC3)n2)cc(OC)c1OC
active: SN12C renal -11.9% | TK-10 renal -75.9% | CCRF-CEM leukemia -4.98%
inactive: SK-MEL-2 melanoma 83.9% | EKVX NSCLC 30.9% | UO-31 renal 37.5% | ACHN renal 16.7% | A498 renal 102% | MOLT-4 leukemia 19.6%

CC(=O)OC1Oc2ccccc2-c2oc(=O)c(-c3cc4ccc(N(C)C)cc4oc3=O)cc21 (centres undefined)
active: CCRF-CEM leukemia 6.68% | MOLT-4 leukemia -28.3%
inactive: SK-MEL-2 melanoma 46.7% | EKVX NSCLC 35.3% | SN12C renal 72% | TK-10 renal 12.2% | ACHN renal 47.4% | CAKI-1 renal 46.1% | A498 renal 14.2%

COc1ccc(C2OC(c3cc(-c4cc5ccccc5o4)nn3-c3ccccc3)=NN2C(C)=O)cc1 (centres undefined)
inactive: SK-MEL-2 melanoma 94.5% | EKVX NSCLC 94.5% | SN12C renal 93.2% | TK-10 renal 111% | ACHN renal 99.3% | CAKI-1 renal 100% | CCRF-CEM leukemia 95.5% | MOLT-4 leukemia 83%

COc1ccc(C2CC(=O)c3c(O)c(OC)c(OC)c(OC)c3O2)cc1O (centres undefined)
inactive: SK-MEL-2 melanoma 48.8% | EKVX NSCLC 50.4% | SN12C renal 45.4% | TK-10 renal 70.6% | ACHN renal 40.4% | CAKI-1 renal 38.9% | CCRF-CEM leukemia 24.2% | MOLT-4 leukemia 22%

O=C(Cc1ccccc1)Nc1nnc(NC2CCN(c3nnc(NC(=O)Cc4ccccc4)s3)CC2)s1
inactive: SK-MEL-2 melanoma 122% | EKVX NSCLC 90.2% | SN12C renal 86% | TK-10 renal 110% | ACHN renal 103% | A498 renal 43.8% | CCRF-CEM leukemia 72.4% | MOLT-4 leukemia 91.3%

CC(C)[C@@H](C)/C=C/[C@@H](C)[C@H]1CCC2=C3C=CC4=CC(=O)CC[C@]4(C)[C@H]3CC[C@@]21C
inactive: SK-MEL-2 melanoma 101% | EKVX NSCLC 99.1% | SN12C renal 101% | TK-10 renal 87.8% | ACHN renal 109% | CAKI-1 renal 93.9% | CCRF-CEM leukemia 82.2% | MOLT-4 leukemia 85.5%

Cc1cc2c(-c3nc4ccccn4c3Nc3cccc4ccccc34)c(O)c(O)cc2c(O)c1-c1c(C)cc2c(-c3nc4ccccn4c3Nc3cccc4ccccc34)c(O)c(O)cc2c1O
inactive: SK-MEL-2 melanoma 38.3% | EKVX NSCLC 51.4% | SN12C renal 16.7% | TK-10 renal 50.9% | ACHN renal 49.2% | A498 renal 29.6% | CCRF-CEM leukemia 27.3% | MOLT-4 leukemia 31.2%

CCCC(=O)OCC1OC(n2cnc3c(=S)nc(N)[nH]c32)C(OC(=O)CCC)C1OC(=O)CCC (centres undefined)
inactive: SK-MEL-2 melanoma 15% | EKVX NSCLC 42.4% | SN12C renal 42.8% | TK-10 renal 23.5% | ACHN renal 39.7%
active: A498 renal -2.02% | MOLT-4 leukemia 0.324%

Clc1nc(Cl)c2ncn(CC#CCn3cnc4c(Cl)nc(Cl)nc43)c2n1
active: EKVX NSCLC -39.3% | SN12C renal 3.09% | TK-10 renal -31.5% | ACHN renal -53.3% | CAKI-1 renal -96.5% | CCRF-CEM leukemia -62.2% | MOLT-4 leukemia 1.03%
inactive: SK-MEL-2 melanoma 65.3%

Cc1cc2c(-c3nc4ccccn4c3NC34CC5CC(CC(C5)C3)C4)c(O)c(O)cc2c(O)c1-c1c(C)cc2c(-c3nc4ccccn4c3NC34CC5CC(CC(C5)C3)C4)c(O)c(O)cc2c1O
active: SK-MEL-2 melanoma -2.48% | EKVX NSCLC 5.97% | TK-10 renal 7.59% | ACHN renal 7.04% | MOLT-4 leukemia 8.13%
inactive: SN12C renal 15.9% | A498 renal 10.8% | CCRF-CEM leukemia 16.4%

CC1(C)NC(=O)c2[nH]c3c(Cl)c(Cl)ccc3c2C1C#N (centres undefined)
inactive: SK-MEL-2 melanoma 80.6% | EKVX NSCLC 67.2% | SN12C renal 89.5% | TK-10 renal 63.2% | ACHN renal 78.6% | CAKI-1 renal 49.8% | CCRF-CEM leukemia 70.3% | MOLT-4 leukemia 62%

CN1CCN(c2nc(NCCNc3ccnc4cc(Cl)ccc34)c3ccccc3n2)CC1
inactive: EKVX NSCLC 52.3% | TK-10 renal 16.5% | A498 renal 102%
active: SK-MEL-2 melanoma -45.5% | UO-31 renal -9.51% | ACHN renal 5.61% | CCRF-CEM leukemia 3.19% | MOLT-4 leukemia 6.2%

N#Cc1c(NC(=O)c2cccs2)[n+]([O-])c2ccc(F)cc2[n+]1[O-]
inactive: SK-MEL-2 melanoma 92.9% | EKVX NSCLC 86.4% | SN12C renal 98.3% | TK-10 renal 117% | ACHN renal 89% | CAKI-1 renal 90.7% | CCRF-CEM leukemia 77.7% | MOLT-4 leukemia 90.2%

N#CC1(C#N)C(c2cccs2)NC(c2cccs2)C1(C#N)C#N (centres undefined)
inactive: SK-MEL-2 melanoma 102% | EKVX NSCLC 94% | SN12C renal 105% | TK-10 renal 114% | ACHN renal 102% | A498 renal 116% | CCRF-CEM leukemia 100% | MOLT-4 leukemia 95.3%

COc1ccc(-c2cc3c(oc2=O)-c2ccccc2OC3OC(C)=O)cc1 (centres undefined)
active: CCRF-CEM leukemia -25.9%
inactive: SK-MEL-2 melanoma 100% | EKVX NSCLC 73.2% | SN12C renal 91.5% | TK-10 renal 104% | ACHN renal 102% | CAKI-1 renal 113% | A498 renal 100% | MOLT-4 leukemia 72.4%

Cc1cc(N(CCNc2ccnc3cc(Cl)ccc23)Cc2ccc3c(c2)OCO3)nc(N2CCN(C)CC2)n1
inactive: EKVX NSCLC 73.4% | A498 renal 42.6%
active: SK-MEL-2 melanoma -57.5% | UO-31 renal 2.58% | TK-10 renal -24.9% | ACHN renal -20.6% | CCRF-CEM leukemia -11.8% | MOLT-4 leukemia 0.0794%

COc1cc2c(cc1OCCCCCN1CCN(c3ncnc4ccccc34)CC1)N=CC1CCCN1C2=O (centres undefined)
active: SK-MEL-2 melanoma 1.29% | EKVX NSCLC -41.5% | SN12C renal 1.92% | TK-10 renal -21.4% | ACHN renal 1.61% | CAKI-1 renal -18.1% | CCRF-CEM leukemia -37.2% | MOLT-4 leukemia 0.399%

c1ccc2c(c1)CCN(NCCN1CCCC1)C2
inactive: SK-MEL-2 melanoma 91.5% | EKVX NSCLC 86.4% | UO-31 renal 75% | TK-10 renal 96.6% | ACHN renal 89% | A498 renal 87.7% | CCRF-CEM leukemia 79.3% | MOLT-4 leukemia 99.4%

Clc1nc(Cl)c2ncn(C/C=C\Cn3cnc4c(Cl)nc(Cl)nc43)c2n1
active: EKVX NSCLC -68% | SN12C renal -11.3% | TK-10 renal -45.6% | ACHN renal -94.5% | CAKI-1 renal -97.2% | A498 renal -18.2% | CCRF-CEM leukemia -73.4% | MOLT-4 leukemia -55.4%
inactive: SK-MEL-2 melanoma 23.5%

C=CC(=O)N(C)[C@H]1C[C@H]2OC(C)(C1OC)n1c3ccccc3c3c4c(c5c6ccccc6n2c5c31)C(=O)NC4 (some centres undefined)
inactive: EKVX NSCLC 17.9% | ACHN renal 12.9%
active: SK-MEL-2 melanoma -24.6% | SN12C renal 6.85% | TK-10 renal -2.16% | A498 renal -38.7% | CCRF-CEM leukemia -7.8% | MOLT-4 leukemia -40.1%

COc1cc2c(cc1OCCCCCCN1CCN(c3ncnc4ccccc34)CC1)N=CC1CCCN1C2=O (centres undefined)
active: SK-MEL-2 melanoma 3.62% | EKVX NSCLC -8.7% | SN12C renal -10.4% | TK-10 renal 1.29% | ACHN renal 0.483% | CAKI-1 renal -19.6% | CCRF-CEM leukemia -32.8% | MOLT-4 leukemia -32.1%

CC12O[C@H](C[C@@H](OC(=O)CCC(=O)O)[C@H]1O)n1c3ccccc3c3c4c(c5c6ccccc6n2c5c31)C(=O)NC4=O
active: UO-31 renal -15.9% | TK-10 renal 2.26% | A498 renal -30.6% | CCRF-CEM leukemia 7.97% | MOLT-4 leukemia 5.17%
inactive: SK-MEL-2 melanoma 23.3% | EKVX NSCLC 42.9% | ACHN renal 19.4%

COC(=O)c1[nH]cnc1/N=N/N(C)CCO
inactive: SK-MEL-2 melanoma 108% | EKVX NSCLC 97.9% | UO-31 renal 84.9% | TK-10 renal 129% | ACHN renal 103% | A498 renal 121% | CCRF-CEM leukemia 102% | MOLT-4 leukemia 85.8%

N#Cc1c(NC(=O)c2ccco2)[n+]([O-])c2cc(F)c(F)cc2[n+]1[O-]
inactive: SK-MEL-2 melanoma 97.2% | EKVX NSCLC 109% | SN12C renal 94.9% | TK-10 renal 80.2% | ACHN renal 97.8% | CAKI-1 renal 66.7% | CCRF-CEM leukemia 67.2% | MOLT-4 leukemia 75%

ClCc1ccc(-c2ccc(Cn3cnc4c(Cl)nc(Cl)nc43)cc2)cc1
inactive: SK-MEL-2 melanoma 46.1% | SN12C renal 26.1%
active: EKVX NSCLC -57.9% | TK-10 renal -67.8% | ACHN renal -21% | CAKI-1 renal -98.8% | CCRF-CEM leukemia -31.1% | MOLT-4 leukemia 4.29%

CCCCCCC1(/C=N/NC(N)=O)NC(=O)NC1=O (centres undefined)
inactive: SK-MEL-2 melanoma 98.8% | EKVX NSCLC 91.8% | SN12C renal 105% | TK-10 renal 99.1% | ACHN renal 105% | CAKI-1 renal 91.7% | CCRF-CEM leukemia 102% | MOLT-4 leukemia 101%

Oc1ccc(/C=N/Nc2nnc(N/N=C/c3ccc(O)cc3O)c3ccccc23)c(O)c1
active: SK-MEL-2 melanoma -58% | EKVX NSCLC -18.4% | UO-31 renal 0% | ACHN renal -3.24% | A498 renal -61.1% | CCRF-CEM leukemia -51.4% | MOLT-4 leukemia -26.9%
inactive: TK-10 renal 10.5%
